According to PubChem BioAssay:
Calls of active or inactive are those of the source.

How the values were obtained:
[1] = test system: Plasmodium falciparum Sir2 (PF13_0152, Sir2A); assay: Plasmodium falciparum Sir2A binding compounds – biochemical, small-molecule microarray, 635 nm fluorescence, primary screen (AID 1098); conditions: fluorescence 635 nm, higher = more signal;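 note: score merges spot fluorescence intensity with its signal-to-noise ratio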
[2] = probe aDKK1 binding to arrayed compounds – biochemical, biotinylated probe, 635/667 nm fluorescence, primary screen (AID 1099); conditions: small-molecule microarray, higher = more signal;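 note: score merges 667nm spot fluorescence with signal to noise across triplicate slides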
[3] = probe aCHRDL2 binding to arrayed compounds – biochemical, biotinylated probe, 635/667 nm fluorescence, primary screen (AID 1100); conditions: small-molecule microarray, higher = more signal
[4] = change in splice reporter luminescence, either direction, cell-based, HEK293, spliceosome inhibition project, primary screen (AID 1101); conditions: HEK293 splicing luciferase reporter, 24 h, higher = more signal, called active from +8 up or from −8 down;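 note: HEK293 cells carrying a splicing-competent luciferase reporter gene; test concentration not given here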
[5] = biological target: Fibroblast growth factor 10 (Homo sapiens) (UniProt O15520); assay: compounds binding fibroblast growth factor 10 – biochemical, small-molecule microarray, 635 nm fluorescence, primary screen (AID 1102); conditions: FGF10 binding, fluorescence 635 nm, higher = more signal
[6] = test system: glycogen synthase kinase-3 (GSK3A per assay name; protocol says GSK3B); assay: compounds binding glycogen synthase kinase-3 – biochemical, small-molecule microarray, 635 nm fluorescence, GSK3A, primary screen (AID 1103); conditions: fluorescence 635 nm, higher = more signal; note: the record names both GSK3A and GSK3B
[7] = biological target: Epidermal growth factor receptor (Homo sapiens) (UniProt P00533); assay: compounds binding epidermal growth factor receptor – biochemical, small-molecule microarray, 635 nm fluorescence, primary screen (AID 1104); conditions: EGFR binding, higher = more signal;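 note: score merges 667 nm emission intensity with spot signal to noise over triplicate slides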
[8] = biological target: Follistatin-related protein 3 (Homo sapiens) (UniProt O95633); assay: compounds binding follistatin-related protein 3 – biochemical, small-molecule microarray, 635 nm fluorescence, primary screen (AID 1105); conditions: FSTL3 binding, higher = more signal;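 note: score merges emission near 667 nm and signal to noise per printed spot across three slides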
[9] = biological target: Dickkopf-related protein 1 (Homo sapiens) (UniProt O94907); assay: small molecules binding DKK1 protein – biochemical, small-molecule microarray, 635 nm fluorescence scan, primary screen (AID 1106); conditions: higher = more signal;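 note: score merges emission near 667 nm with signal to noise over three replicate slides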
[10] = test system: Inhibin beta A chain (activin A); assay: small molecules binding activin A – biochemical, small-molecule microarray, 635 nm fluorescence scan, primary screen (AID 1107); conditions: INHBA, higher = more signal;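 note: mouse activin A protein probed at 4.33 µg/mL on printed slides; score merges bound-protein fluorescence near 667 nm with spot signal-to-noise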
[11] = test system: Human papillomavirus type 1a protein E7 (residues 44-93); assay: small molecules binding HPV E7 44-93 – biochemical, small-molecule microarray, residues 44-93, 635 nm fluorescence, primary screen (AID 1108); conditions: fluorescence 635 nm, higher = more signal;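 note: E7 fragment applied at 1 µg/mL in TBST for 1 h at 4 C; score combines spot fluorescence with its signal to noise ratio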
[12] = hepatitis C replication reporter changes, two-sided – Huh7 cells, luciferase reporter, HCV replication inhibitor project, primary screen (AID 1109); conditions: Huh7 HCV replicon luciferase reporter, 48 h; higher = more signal;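 note: huh7 hepatoma cells harbouring a luciferase neomycin HCV replicon reporter; luciferase luminescence as measure of HCV replicon replication; test concentration not given here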
[13] = biological target: Left-right determination factor 2 (Homo sapiens) (UniProt O00292); assay: small molecules binding LEFTY2 protein – biochemical, small-molecule microarray, 635 nm fluorescence scan, primary screen (AID 1110); conditions: higher = more signal
[14] = biological target: Calmodulin-1 (Homo sapiens) (UniProt P0DP23); assay: small molecules binding calmodulin-1 with EGTA – biochemical, small-molecule microarray, Cy5-labelled CALM1, profiling panel (AID 1111); conditions: Cy5-CALM1 binding fluorescence, higher = more signal;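 note: labelled calmodulin applied in Tris saline Tween buffer holding calcium plus EGTA and DTT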
[15] = biological target: Calmodulin-1 (Homo sapiens) (UniProt P0DP23); assay: small molecules binding Ca-loaded calmodulin-1 – biochemical, small-molecule microarray, Cy5-labelled CALM1, plus calcium, artefact control for SMM control-protein annotation, profiling panel (AID 1112); conditions: Cy5-CALM1 binding fluorescence, higher = more signal;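 note: score merges spot fluorescence with signal to noise from triplicate slides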
[16] = probe aWnt5a binding to arrayed compounds – biochemical, biotinylated probe, 635/667 nm fluorescence, primary screen (AID 1113); conditions: small-molecule microarray, higher = more signal;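 note: score merges 667 nm fluorescence intensity with signal-to-noise per printed feature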
[17] = probe aShh binding to arrayed compounds – biochemical, biotinylated probe, 635/667 nm fluorescence, primary screen (AID 1114); conditions: small-molecule microarray, higher = more signal;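 note: probe is biotin-labelled aShh protein from a stem cell growth factor screen; measures binding of labelled protein to compounds printed on the slide; score merges feature fluorescence at 667 nm with signal-to-noise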
[18] = probe aNog binding to arrayed compounds – biochemical, biotinylated probe, 635/667 nm fluorescence, primary screen (AID 1115); conditions: small-molecule microarray, higher = more signal;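 note: probe is biotinylated aNog protein used at 0.15 µg/mL for 1 h at 4 C; z-score combines 667 nm fluorescence of each spot with its signal to noise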
[19] = biological target: Torsin-1A-interacting protein 1 (Homo sapiens) (UniProt Q5JTV8); assay: compound microarray binding of lysate hLAP1 – cell lysate, small-molecule microarray, COS7 lysate, 635/667 nm fluorescence, primary screen (AID 1116); conditions: 635 nm fluorescence, higher = more signal
[20] = biological target: Alpha-bungarotoxin (Bungarus multicinctus) (UniProt P60615); assay: compounds binding labelled alpha-BTX control protein – biochemical, small-molecule microarray, Alexa647 label, 635/667 nm fluorescence, artefact control for SMM control protein annotation, profiling panel (AID 1117); conditions: alpha-BTX-A647 binding fluorescence, higher = more signal
Sequence of Alpha-bungarotoxin (Bungarus multicinctus) (P60615 whole entry, looked up): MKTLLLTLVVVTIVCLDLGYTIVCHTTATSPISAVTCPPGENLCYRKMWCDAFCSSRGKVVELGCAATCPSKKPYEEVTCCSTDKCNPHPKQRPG

Sequence of Follistatin-related protein 3 (Homo sapiens) (O95633 whole entry, looked up): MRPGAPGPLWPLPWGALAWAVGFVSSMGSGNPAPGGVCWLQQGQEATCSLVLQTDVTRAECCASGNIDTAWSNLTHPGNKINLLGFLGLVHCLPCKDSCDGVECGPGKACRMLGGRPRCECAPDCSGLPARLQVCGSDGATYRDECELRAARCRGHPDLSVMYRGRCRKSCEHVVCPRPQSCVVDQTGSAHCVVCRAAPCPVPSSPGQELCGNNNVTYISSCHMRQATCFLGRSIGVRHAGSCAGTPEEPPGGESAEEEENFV
Sequence of Torsin-1A-interacting protein 1 (Homo sapiens) (Q5JTV8 whole entry, looked up): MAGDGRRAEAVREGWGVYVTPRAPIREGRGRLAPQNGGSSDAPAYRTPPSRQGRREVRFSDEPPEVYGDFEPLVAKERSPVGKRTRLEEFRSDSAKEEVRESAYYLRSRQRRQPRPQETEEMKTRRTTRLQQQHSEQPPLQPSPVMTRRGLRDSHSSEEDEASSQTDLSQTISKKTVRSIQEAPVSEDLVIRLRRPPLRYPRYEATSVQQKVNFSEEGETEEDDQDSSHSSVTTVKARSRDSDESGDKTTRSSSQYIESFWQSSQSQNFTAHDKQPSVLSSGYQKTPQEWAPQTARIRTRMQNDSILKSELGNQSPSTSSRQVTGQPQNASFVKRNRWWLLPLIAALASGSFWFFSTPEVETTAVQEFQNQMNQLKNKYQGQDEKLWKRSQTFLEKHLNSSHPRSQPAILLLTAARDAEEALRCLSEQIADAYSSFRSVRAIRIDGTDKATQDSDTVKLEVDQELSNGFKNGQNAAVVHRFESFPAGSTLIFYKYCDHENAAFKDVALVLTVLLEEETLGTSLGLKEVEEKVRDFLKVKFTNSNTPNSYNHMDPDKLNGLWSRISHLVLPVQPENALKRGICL
Sequence of Epidermal growth factor receptor (Homo sapiens) (P00533 whole entry, looked up): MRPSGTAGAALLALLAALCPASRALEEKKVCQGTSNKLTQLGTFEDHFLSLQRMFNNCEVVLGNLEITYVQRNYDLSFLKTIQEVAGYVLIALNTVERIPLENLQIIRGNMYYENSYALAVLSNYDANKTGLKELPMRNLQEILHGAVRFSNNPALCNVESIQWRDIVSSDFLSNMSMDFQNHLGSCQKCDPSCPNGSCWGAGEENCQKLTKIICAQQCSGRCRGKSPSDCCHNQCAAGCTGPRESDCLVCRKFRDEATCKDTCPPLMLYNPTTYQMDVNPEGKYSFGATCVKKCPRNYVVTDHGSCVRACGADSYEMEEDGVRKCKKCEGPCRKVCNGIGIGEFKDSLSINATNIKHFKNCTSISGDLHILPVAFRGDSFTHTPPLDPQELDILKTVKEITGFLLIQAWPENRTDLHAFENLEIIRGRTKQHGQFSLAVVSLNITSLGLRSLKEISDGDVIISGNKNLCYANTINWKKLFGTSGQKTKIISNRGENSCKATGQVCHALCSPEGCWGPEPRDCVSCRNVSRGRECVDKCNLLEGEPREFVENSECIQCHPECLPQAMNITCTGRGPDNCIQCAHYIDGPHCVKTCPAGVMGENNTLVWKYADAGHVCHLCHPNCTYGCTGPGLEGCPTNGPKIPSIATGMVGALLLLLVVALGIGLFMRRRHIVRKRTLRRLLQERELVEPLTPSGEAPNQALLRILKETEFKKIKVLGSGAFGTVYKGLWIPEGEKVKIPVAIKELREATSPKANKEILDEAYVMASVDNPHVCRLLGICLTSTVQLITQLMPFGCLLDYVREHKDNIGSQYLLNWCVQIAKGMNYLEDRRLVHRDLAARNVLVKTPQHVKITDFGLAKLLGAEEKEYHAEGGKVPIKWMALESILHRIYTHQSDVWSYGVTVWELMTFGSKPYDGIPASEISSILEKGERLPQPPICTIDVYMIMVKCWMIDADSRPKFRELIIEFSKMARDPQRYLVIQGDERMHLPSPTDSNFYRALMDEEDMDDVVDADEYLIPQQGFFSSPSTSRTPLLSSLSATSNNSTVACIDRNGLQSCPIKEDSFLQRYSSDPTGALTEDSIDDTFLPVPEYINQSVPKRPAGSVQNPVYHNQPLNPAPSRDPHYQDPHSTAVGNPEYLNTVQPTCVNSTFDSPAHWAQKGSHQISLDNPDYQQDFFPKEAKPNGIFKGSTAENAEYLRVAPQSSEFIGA
Sequence of Fibroblast growth factor 10 (Homo sapiens) (O15520 whole entry, looked up): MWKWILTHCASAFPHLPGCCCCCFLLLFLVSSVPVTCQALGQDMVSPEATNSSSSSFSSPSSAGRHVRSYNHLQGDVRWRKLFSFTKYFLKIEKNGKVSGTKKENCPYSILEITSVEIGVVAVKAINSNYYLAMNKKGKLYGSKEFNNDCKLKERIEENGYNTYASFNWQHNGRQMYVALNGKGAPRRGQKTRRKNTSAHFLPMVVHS
Sequence of Left-right determination factor 2 (Homo sapiens) (O00292 whole entry, looked up): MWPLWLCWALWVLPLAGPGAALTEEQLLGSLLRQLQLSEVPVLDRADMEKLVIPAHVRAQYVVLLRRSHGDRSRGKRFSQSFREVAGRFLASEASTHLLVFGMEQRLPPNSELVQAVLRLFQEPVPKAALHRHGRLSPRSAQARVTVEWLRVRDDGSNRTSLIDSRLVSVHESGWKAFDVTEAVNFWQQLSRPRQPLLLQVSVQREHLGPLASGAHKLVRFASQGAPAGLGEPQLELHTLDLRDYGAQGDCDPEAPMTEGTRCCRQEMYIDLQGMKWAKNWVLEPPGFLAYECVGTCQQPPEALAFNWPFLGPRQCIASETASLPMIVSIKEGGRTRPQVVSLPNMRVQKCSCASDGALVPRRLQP
Sequence of Dickkopf-related protein 1 (Homo sapiens) (O94907 whole entry, looked up): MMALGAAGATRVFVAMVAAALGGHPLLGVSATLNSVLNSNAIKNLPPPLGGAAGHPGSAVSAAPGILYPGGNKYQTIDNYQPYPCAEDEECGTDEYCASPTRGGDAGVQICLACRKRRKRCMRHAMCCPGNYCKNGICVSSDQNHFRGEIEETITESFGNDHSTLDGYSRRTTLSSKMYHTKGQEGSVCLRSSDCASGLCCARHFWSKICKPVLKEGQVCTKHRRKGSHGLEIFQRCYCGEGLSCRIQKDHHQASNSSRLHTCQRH

Compound	composite z-score [1]	composite z-score [2]	composite z-score [3]	z-score [4]	composite z-score [5]	composite z-score [6]	composite z-score [7]	composite z-score [8]	composite z-score [9]	composite z-score [10]	composite z-score [11]	z-score [12]	composite z-score [13]	composite z-score [14]	composite z-score [15]	composite z-score [16]	composite z-score [17]	composite z-score [18]	composite z-score [19]	composite z-score [20]
Cc1ccc(S[C@]2(C(=O)NCC(F)(F)F)CC(=O)N(Cc3ccccc3)[C@@H]2c2ccc(CO)cc2I)cc1	1.37	0.307	0.264	-0.432 (inactive)	-0.376	-0.342	-0.592	-0.507	-0.813	0.548	0.503	-2.48	-0.842	-0.0153	0.517	-0.0203	-0.0362	0.358	0.349	1.36
CN(C)CCCNC(=O)[C@@]1(c2ccc([N+](=O)[O-])cc2)CC(=O)N(CC23CC4CC(CC(C4)C2)C3)[C@@H]1c1ccc(CO)cc1I	1.59	-0.0761	0.407	-0.854 (inactive)	0.879	0.556	0.555	1.34	1.08	0.0974	1.39	-3.54	0.703	0.307	-0.0622	0.0668	0.462	0.192	1.27	1.15
O=C1NC(=O)C2C1C=CC(C(O)c1cccc3ccccc13)N2Nc1ccc(Cl)cc1Cl (stereo not given)	0.477	0.911	1.16	1.02 (inactive)	0.46	0.267	-0.459	0.0589	-1.03	1.01	1.38	-0.445	-0.908	1.49	0.973	0.0654	0.481	1.4	0.723	1.1
CC(c1ccccc1)C(O)C1C=CC2C(=O)N(c3ccccc3)C(=O)C2N1Nc1ccc([N+](=O)[O-])cc1 (stereo not given)	1.38	0.831	0.862	-0.43 (inactive)	0.781	1.3	0.424	1.23	-0.405	0.854	1.46	-0.0504	0.365	0.93	0.328	-0.001	-0.0146	0.457	0.464	1.53
COCCOC(=O)N1C(=O)[C@@]2(c3cc(C#CC4=CCCCC4)ccc31)[C@H](c1ccc(OCCO)cc1)N1[C@H](c3ccccc3)[C@H](c3ccccc3)OC(=O)[C@H]1[C@@H]2C(=O)NC[C@H](O)c1ccccc1	1.44	0.677	0.696	-0.228 (inactive)	1.35	1.31	0.933	1.49	1.32	1.29	1.33	-1.88	0.958	0.868	0.458	-0.0297	0.107	0.802	1.06	1.19
CN1C(=O)C2C=CC(C(O)COCc3ccccc3)N(N(c3ccccc3)c3ccccc3)C2C1=O (stereo not given)	0.35	0.553	0.815	0.915 (inactive)	0.126	-0.588	0.238	0.127	-0.674	-0.101	1.31	-1.4	-0.142	1.41	0.667	0.0915	0.204	0.773	0.454	0.458
COCCCNC(=O)[C@@]1(Cc2ccccc2CN=[N+]=[N-])N=C(c2ccc(OCCCO)cc2)O[C@H]1c1ccccc1	1.06	0.432	0.825	-0.645 (inactive)	1.31	0.235	-0.331	0.561	-0.497	0.31	1.47	-2.84	-0.0313	1.34	0.475	0.0257	0.313	0.999	1.62	1.52
CN(C)C(=O)C1N=C(c2ccc(OCCCO)cc2)N(c2ccccc2)O1 (stereo not given)	1.22	0.0309	-0.0552	-1.06 (inactive)	1.5	1.13	0.662	0.739	0.726	-0.319	1.41	-0.842	1.28	1.21	-0.0846	-0.0486	-0.0733	-0.461	0.81	0.741
CC(CO)N1C(=O)[C@@H]2[C@H]3C(=O)OCC=C[C@H]3OC23C=CCN(C(C)(C)C)C(=O)[C@@H]13 (stereo not given in full)	0.115	-0.323	0.129	0.74 (inactive)	-0.0566	-0.764	-1.14	-0.205	-0.496	-0.197	-1.89	-0.619	-0.7	-0.119	-0.72	0.308	-0.289	-0.158	-1.13	0.193
O=C1NC(=O)C2C1C=CC(C(O)c1c(F)cccc1Cl)N2Nc1ccc(Cl)cc1Cl (stereo not given)	1.49	1.4	1.41	1.57 (inactive)	0.185	0.249	-0.391	0.0256	-0.367	1.29	0.635	-0.133	-0.536	2.33	1.01	0.0923	0.0782	1.42	2.71	2.76
